Pf growth 96h = P. falciparum growth inhibition at 96 hours; P. falciparum luciferase reporter growth, 96 h; 320,000 tested, 6.9% active; Potency, µM (series often up to 28.7 µM), usual class: inhibitors
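Cell-based qHTS: luciferase-tagged P. falciparum in erythrocytes (2% hematocrit, 0.05% parasitemia final) incubated with compounds for 96 hours, 37 C, 5% CO2; luciferase detection reagent then added and luminescence measured.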
HCV inhibitor = HCV inhibition | 340,000 tested, 3.4% active | AID 651820 | Huh7.5.1 HCVcc-Cre infection, luciferase reporter, 44 h | Potency, µM (titrated, usually from 41.8 µM), hits mostly inhibitors
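Reporter virus HCVcc-Cre (~0.5 moi) infects cells exposed to compound; seeding density 1,000 cells/well with 4 h settling beforehand. Luminescence, 15 sec read, taken 44 h post-infection following a 15 min RT substrate incubation.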
HCMV inh = blocks human cytomegalovirus replication | HFF cells, HCMV-luciferase reporter, 72 h; hits give low values | activity change, negative = inhibition, % at 57.5 µM | 410,000 tested, 4.5% active | AID 1259415; in the data active = activity change below about -60%; inconclusive = no clear call, values can overlap the other calls; inactive = above about -39%
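Screen run at 2 compound doses on HFFs infected with reporter HCMV, MOI 1 PFU/cell. Luciferase activity from cell lysates at 72 h post infection gave inhibition relative to buffer-only and Salinomycin wells.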
Pf growth 48h = inhibits P. falciparum growth in the first generation, 48 h. P. falciparum luciferase growth in erythrocytes, 48 h. Potency, µM (series often up to 28.7 µM), usual class: inhibitors. 310,000 tested, 5.9% active
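A one-generation exposure of luciferase-tagged malaria parasites in RPMI 1640/Albumax erythrocyte culture, 37 C and 5% CO2. Inhibition is inferred from decreased luminescence after adding detection reagent.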
CHX counter = counter-screen for Shiga toxin inhibitors: cycloheximide protein synthesis inhibition. cell reporter, cycloheximide protein synthesis inhibition counterscreen. max response, %. 300,000 tested, 12% active; in the data active = max response mostly above about 13%, no sharp cut-off; inactive = mostly below about 14%; also: read at 38.3 µM for the half of the compounds with a filed dose
Shiga toxin inh = Shiga toxin inhibition | Vero cells, Shiga toxin protein synthesis inhibition reporter | inhibition, % at 38.7 µM | 290,000 tested, 9.2% active; in the data active = inhibition mostly above about 28%, no sharp cut-off; inactive = mostly below about 43%
Numbers stand for hits; – = inactive; ? = inconclusive; · = not tested or not shown. A selection: hits, their analogues and other compounds. The true share with any hit is near 21%. Unless noted, calls follow the shape of the dose curve; as a rule, active = well fitted inhibition curve with a large enough effect; inconclusive = small, poorly fitted or top-dose-only effect, or another doubt; inactive = no such curve, though single readings can be large or run the other way.

SMILES	Pf growth 96h	HCV inhibitor	HCMV inh	Pf growth 48h	CHX counter	Shiga toxin inh
CCOC(=O)c1ccc(OCC2c3cc(OC)c(OC)cc3CCN2C(=O)Cc2ccc(OC)c(OC)c2)cc1 (stereo not drawn)	·	·	–	·	·	·
COc1ccccc1N1CCN(CCCn2c(=S)[nH]c3ccccc3c2=O)CC1	–	–	?	7.4µM	–	–
O=C(c1ccccc1)N1CCCC(c2nc3c(nnn3Cc3ccccc3)c(=O)[nH]2)C1 (stereo not drawn)	–	–	–	13µM	–	–
COc1ccc(-n2nc(C(=O)NCC(=O)N3CCN(c4cccc(Cl)c4)CC3)c3ccccc3c2=O)c(OC)c1	–	–	–	?	–	–
Cc1cc(CNCc2cn(C)nc2-c2ccc(Oc3ccccc3)cc2)on1	12µM	?	-68	?	17	–
O=C(Nc1ccccn1)c1ccc2c(c1)OCCO2	–	–	–	–	–	–
Cc1cc(Cl)ccc1OCC(=O)NC(=S)Nc1ccc(Cl)cn1	?	–	–	–	–	–
Cc1cc(C)c(OCC(=O)OCC(=O)NCc2cccs2)c(C)c1	–	–	–	–	·	·
COc1nc(C)nc2c1sc1nc3c(cc12)COC(C)(C)C3	–	–	–	·	34	–
Cc1cccc(NC(=O)c2onc3c2CCCC3)c1C	–	–	–	–	33.3	116.1
Cc1ccc(NC(=O)Nc2cccnc2)cc1NC(=O)Nc1cccnc1	?	11µM	?	9.3µM	24	–
NC1=NC(c2ccccc2)=NC1(NC(=O)c1ccccc1)C(Cl)Cl (stereo not drawn)	–	–	–	–	–	–
CC1CCN(C(=O)COC(=O)c2n[nH]c3ccccc23)CC1	–	–	–	–	41.0	79.3
O=C(Nc1cccc(-c2ccc(N3CCOCC3)nn2)c1)c1ccc([N+](=O)[O-])cc1	9.3µM	?	–	?	·	·
O=C(Nc1ccc2c(c1)OCO2)C1CC(=O)N(c2cccc(Cl)c2)C1 (stereo not drawn)	–	–	–	–	–	–
CCC(=O)N(Cc1ccco1)c1nc(-c2ccc(OC)cc2)cs1	?	?	–	–	–	–
CCN(CC)S(=O)(=O)c1ccc(N2CCOCC2)c(NC(=O)COc2ccccc2C)c1	2.9µM	?	?	1.9µM	·	·
O=C(Cn1ncc2c(=O)oc3ccccc3c21)N1CCC(N2CCCCC2)CC1	11.7µM	–	–	–	–	–
Cc1nc(-c2ccc(O)c(O)c2)cs1	–	?	–	·	–	–
CNC(=O)c1cccc(NC(=O)c2cc(-c3ccccc3)nc3c2cnn3C(C)C)c1	?	3.2µM	–	4.7µM	·	·
CCOc1cc(C=O)ccc1O	·	–	–	·	·	·
COC(=O)CC1C(=O)NCCN1C(=S)NC(=O)c1sc2ccccc2c1Cl (stereo not drawn)	?	–	–	–	–	–
Oc1ccc(Cl)cc1CNn1cnnc1	–	–	–	–	–	–
Cc1ccc(NC(=O)COc2ccc3c(c2)OCO3)c(C)c1	–	–	–	–	·	·
COc1ccc2c(c1)CC/C=C(/C)CC(CO)O2 (stereo not drawn)	·	·	–	·	·	·
SMILES	Pf growth 96h	HCV inhibitor	HCMV inh	Pf growth 48h	CHX counter	Shiga toxin inh
COC(=O)Cn1c(=NC(=O)C2COc3ccccc3O2)sc2cc(S(N)(=O)=O)ccc21 (stereo not drawn)	–	–	–	–	–	–
O=C(NC(=S)Nc1cccnc1)c1cccc(Br)c1	–	–	–	–	17	63
COC(=O)[C@@H]1[C@H]2C[C@H]3c4[nH]c5ccccc5c4CCN3C[C@@H]2CC[C@@H]1O	?	?	–	–	–	–
Cn1c(=O)c2c(nc(N/N=C/c3cccs3)n2Cc2ccccc2)n(C)c1=O	10.4µM	?	?	?	–	–
CCC(C)Sc1cccc(-c2nc3ccc(C)cn3c2NCc2ccccc2)c1 (stereo not drawn)	13.1µM	–	–	3.29µM	·	·
Cc1ccc(NCc2n[nH]c(=S)n2Cc2ccccc2)cc1Cl	–	–	?	–	–	–
CC(C)CCN1CCN(CC#Cc2ccccc2)CC1CCO (stereo not drawn)	–	–	?	?	–	–
Cc1ccc(NC(=O)N(Cc2ccco2)C(C)c2ccco2)cc1C (stereo not drawn)	?	–	–	?	10	–
O=S(=O)(CC(c1ccccc1)N1CCCCC1)c1ccc(Cl)cc1 (stereo not drawn)	–	–	–	–	–	–
COc1ccc(Br)cc1CNC(=O)Cn1nc(C)n2c(cc3cc(F)ccc32)c1=O	·	·	–	·	·	·
Cc1c(NC(=O)c2ccc(Cl)c([N+](=O)[O-])c2)cccc1-n1cnnn1	·	11.2µM	–	·	·	·
CCC1CCCCN1CCNS(=O)(=O)c1ccc2c(c1)oc(=O)n2C (stereo not drawn)	–	–	–	–	–	–
CC1CCc2nc(NC(=O)c3ccc(S(=O)(=O)N4CCCc5ccccc54)cc3)sc2C1 (stereo not drawn)	?	?	-87.0	?	–	–

Screens: PubChem BioAssay, National Center for Advancing Translational Sciences (NCATS)
